Shown are actives, neighbours in structure and some others; about 2.7% of the full set was active somewhere.
GLP-1R agonist = qHTS of GLP-1 Receptor Agonists | Glucagon-like peptide 1 receptor (Homo sapiens), P43220 | HEK293 GLP-1R CRE-luciferase, luminescence, 4-6 h; cells express a hypersensitive GLP-1R form | Potency, µM (highest dose often 45.6 µM), inactives show at the top dose activation, hits mostly activators | 380,000 tested, 0.007% active | AID 624172, 2012; further: % of control where 0% means no effect
Target sequence (P43220 whole entry, looked up): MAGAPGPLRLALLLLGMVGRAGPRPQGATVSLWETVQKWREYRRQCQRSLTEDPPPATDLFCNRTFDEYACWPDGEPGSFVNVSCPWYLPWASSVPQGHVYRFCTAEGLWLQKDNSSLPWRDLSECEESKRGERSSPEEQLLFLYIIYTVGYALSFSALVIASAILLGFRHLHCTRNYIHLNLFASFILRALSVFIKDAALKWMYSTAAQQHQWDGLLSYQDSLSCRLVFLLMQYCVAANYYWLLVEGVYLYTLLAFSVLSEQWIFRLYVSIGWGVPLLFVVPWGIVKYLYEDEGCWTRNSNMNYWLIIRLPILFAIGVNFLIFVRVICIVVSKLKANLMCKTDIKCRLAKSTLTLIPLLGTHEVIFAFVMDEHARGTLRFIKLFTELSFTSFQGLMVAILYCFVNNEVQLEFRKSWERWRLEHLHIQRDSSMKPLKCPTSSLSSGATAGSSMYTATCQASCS
GLP1R inv ag = qHTS of GLP-1 Receptor Inverse Agonists (Inhibition Mode) | HEK293 GLP-1R CRE-luciferase, luminescence, 24 h; GLP-1R form is constitutively active | 410,000 tested, 1.6% active | Potency, µM (series often up to 38.3 µM), for inactives: top-dose activity change, negative = inhibition, actives largely listed as inhibitors | Glucagon-like peptide 1 receptor (Homo sapiens), P43220; further: on the % scale 0 is the no-effect control and ±100 the full control effect; nearly all actives have a fitted effect of over 55% in size
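Constitutively active GLP-1R drives a cAMP-responsive luciferase in stably transfected HEK293 cells; test compounds are added after overnight (12 h) attachment and left 24 hr, and signal loss in luminescence marks inhibition.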
GLP1R cytotox = qHTS of GLP-1 Receptor Inverse Agonists: Cytotox Screen | HEK293 cAMP-luciferase reporter cells, luminescence, 24 h | Potency, µM (top dose mostly 38.3 µM), for the others: top-dose activity change, negative = inhibition, hits mostly inhibitors | 410,000 tested, 0.13% active;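 further: loss of luciferase light is scored as toxicity; on the % scale 0 is the no-effect control and ±100 the full control effect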
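Quantitative HTS format, 1536 wells, 200 cells/uL seeded. Compounds: 23 nL, 24 h, 37 °C. Detection: luciferase reagent, luminescence at 12 min RT; decreased signal taken as cytotoxic.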
BRCA1 expr act = qHTS Assay to Identify Small Molecule Activators of BRCA1 Expression | MCF7-BRCA1-FFLuc reporter, luminescence, 48 h; response scale: scaled: vehicle 0%, 10 µM genistein 100% | Potency, µM (top dose mostly 46.1 µM), inactives show top-dose activation, actives largely listed as activators | 380,000 tested, 1.1% active | AID 624202, 2012; further: nearly all actives have a fitted effect of over 80% in size
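MCF7-BRCA1-FFLuc, 2000 cells/well; 2 h attach, 37 °C/5% CO2; compound 48 h; luciferase substrate 15 min; luminescence end-point. Norm. to genistein 10 microM max activation and DMSO; concentration-response curves fitted.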
a7 integrin act = qHTS for Activators of Integrin-Mediated Alleviation for Muscular Dystrophy. alpha7betagal myoblasts, beta-gal FDG fluorescence, 48 h. Potency, µM (doses to about 38.3 µM), without a hit: at the top dose activation, actives largely listed as activators. 350,000 tested, 0.064% active. AID 624291, 2012;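 further: 100% = response of the positive control SU9516; nearly all actives have a fitted effect of over 60% in size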
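Alpha7betagal+/- myoblasts (passage 13) were plated 16-24 hr, then exposed to compounds (1:260 dilution of DMSO stock) for 48 hours at 37C. After MPER lysis, β-galactosidase reporter activity was read as FDG fluorescence (ex 480/em 540) after 30 minutes.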
Numbers without * were called inactive; u = inconclusive; x = not tested or not shown; [ ] = remark or other dose. The call rests on the fitted dose curve; in most records, active means well fitted curve in the direction sought with a large enough effect; inconclusive means small, poorly fitted or top-dose-only effect, or another doubt; inactive means no such curve, though single readings can be large; an effect the other way counts as inactive or inconclusive. Potency means the concentration at half of the fitted maximal effect.

SMILES | GLP-1R agonist | GLP1R inv ag | GLP1R cytotox | BRCA1 expr act | a7 integrin act
c1ccc(-c2nc(NCCCN3CCOCC3)c3ccccc3n2)cc1 | 5% | u | -27% | 6% | -48%
Cc1ccccc1C(=O)NCC(c1cccnc1)N1CCc2ccccc21 (configuration not stated) | x | -19% | 11% | x | x
CCOc1cccc(CC(=O)N2CCc3c([nH]c4ccccc34)C2c2ccc(C)cc2)c1OCC (configuration not stated) | x | 10µM* | -3% | x | x
O=C(COC(=O)CNC(=O)c1ccccc1)NC12CC3CC(CC(C3)C1)C2 | -6% | 6% | -5% | -18% | 0%
COc1ccc(-c2[nH]c(-c3ccc(C)cc3)nc2SCC(=O)NC2CCCC2)cc1 | -3% | 10µM* | u | -57% | -13%
C[N+]1(C)CCN(C[C@@](O)(c2ccccc2)C2CCCCC2)CC1 | 5% | x | x | x | x
CN(Cc1ccccc1)S(=O)(=O)c1ccc(NC(=S)NC(=O)C2CCCCC2)cc1 | 3% | 2.5µM* | 5% | -88% | 29%
c1ccc(CN2CCC(Nc3nc(-c4cccs4)nc4ccccc34)CC2)cc1 | -4% | 7.1µM* | u | -81% | -13%
COc1ccc(NC(=O)CCN2CCN(C/C=C/c3ccccc3)CC2)cc1 | 5% | -18% | -12% | -5% | 2%
Cc1ccc(S(=O)(=O)N(CC(=O)Nc2cccnc2)c2cccc(Br)c2)cc1 | 4% | 4.5µM* | 0% | -44% | 5%
COc1ccc(CNc2nc(-c3ccccc3)nn2C(=O)c2cccs2)cc1 | 2% | 2% | 1% | 44% | 5%
Cc1c(Cl)cccc1NC(=O)CN1C(=O)COc2ccc(S(=O)(=O)Nc3ccccc3)cc21 | -5% | u | -14% | -39% | x
COc1cc(/C=C(\C#N)C(=O)Nc2cccc(C(=O)O)c2)ccc1OCc1ccc(C)cc1 | 9% | -11% | 17% | 5µM* | 0%
COc1ccc(NC(=O)/C=C/c2ccccc2)cn1 | 6% | 13% | 17% | 8.9µM* | 10%
C[n+]1c(/C=C/c2ccnc3ccccc23)cc(/C=C/c2ccnc3ccccc23)c2ccccc21 | x | x | x | 0% | x
COCC1CCCN(C(=O)c2ccc3oc(Cc4ccc(Cl)cc4)nc3c2)C1 (configuration not stated) | 4% | 10µM* | -16% | 6% | -20%
O=C(c1ccc2nc(-c3ccccc3)c(-c3ccccc3)nc2c1)N1CCCCC1 | 4% | 2.5µM* | 5% | -2% | 0%
COc1ccc(C)cc1NC(=O)c1ccccc1NS(=O)(=O)c1ccc(Cl)s1 | -3% | 4µM* | -23% | -62% | -18%
Clc1nccnc1N/N=C/c1ccc(Br)cc1 | 11% | -14% | 2% | u | -23%
COc1ccccc1C(=O)Nc1ccc(N2CCN(S(C)(=O)=O)CC2)cc1 | 3% | 0% | 1% | 11µM* | 24%
O=C1/C(=C\c2ccc(O)c(O)c2)SC(=S)N1Cc1ccccc1 | 6% | u | 10µM* | -52% | -76%
COc1cccc(OCc2nc3ccccc3n2CCOc2ccc(C)cc2)c1 | x | u | -6% | x | x
COc1ccc(-c2nc3ccccc3o2)cc1NC(=O)C(C)(C)Oc1ccc(Br)cc1 | 14% | 5% | -13% | 1% | x
CCOC(=O)c1c(C)[nH]c(C(=O)OCC(=O)N2c3ccccc3CC2C)c1C (configuration not stated) | -1% | 8.9µM* | -17% | -15% | -11%
CC(C)OC(=O)c1ccc(NCc2cc(O)ccc2O)cc1 | -10% | u | u | -74% | -50%
CCNC(=O)CC1C(=O)N(c2ccc(F)cc2)C(=O)N1CCOC (configuration not stated) | x | 9% | -1% | x | x
Fc1cccc(-c2nc(-c3ccncc3)no2)c1 | x | 10% | 4% | x | x
Cc1ccc(NC(=O)Cn2c(=O)n(CCC(C)C)c(=O)c3cccnc32)cc1C | x | -17% | -3% | 0% | x
CCOC(=O)C(=O)NNc1ccc(F)cc1 | -4% | 0.89µM* | -28% | -20% | 3%
CCN(CC(=O)NCc1ccc(Cl)cc1)C(=O)COc1ccc(Cl)cc1Br | -2% | 11µM* | -3% | -25% | 0%
